Test results published in the supplement of paper PMC10849652.
The full data set covers some 7,900 targets. This sample favours those with a hit. About 0.6% of all pairs of compound and target were hits.

Assays:
Assay in all cases: log2 fold change, soluble protein after heating vs DMSO (PISA); higher = thermal stabilisation; K562 cells, 10 uM, 30 min; active = over 0.2 and 3.5 SD of the protein, either way, in both replicates (recomputed)
[1] = compound: C1=CC=C(C=C1)[C@H](COC2=CC3=C(C=C2)NC(=O)N3)NC(=O)C4=CC=CN(C4=O)CC5=CC(=C(C=C5)F)F
Outline: (§1)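 Soluble protein was quantified by TMTpro 16plex LC-MS/MS after channel sums were equalised. It was obtained as the supernatant after 21,000xg for 90 min from pooled aliquots of K562 cells (2×10^6 cells/mL, 10 μM compound, 30 min) heated for 3 min across 48°C-58°C and extracted in PBS with 0.5% NP-40 at 4°C. Thermal stability values are relative to control samples and come from duplicates. They are given as log2 fold changes.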

[2] = compound: CC1=C(SC2=C1C(=N[C@H](C3=NN=C(N32)C)CC(=O)N)C4=CC=C(C=C4)Cl)C
Outline: as §1

[3] = compound: CC1=C2C(=CC=C1)N=C(N(C2=O)C3=CC=CC=C3C)CN4C=NC5=C(N=CN=C54)N
Outline: as §1

[4] = compound: Cc1sc2c(c1C)C(c1ccc(Cl)cc1)=N[C@@H](CC(=O)OC(C)(C)C)c1nnc(C)n1-2
Outline: as §1

[5] = compound: c1ccc([C@@H]2C[C@H]2NC2CCNCC2)cc1
Outline: as §1

Measured: log2 fold change

TMEM9 (UniProt Q9P0T7)
Sequence of UniProt Q9P0T7 (Q9P0T7 whole entry, looked up): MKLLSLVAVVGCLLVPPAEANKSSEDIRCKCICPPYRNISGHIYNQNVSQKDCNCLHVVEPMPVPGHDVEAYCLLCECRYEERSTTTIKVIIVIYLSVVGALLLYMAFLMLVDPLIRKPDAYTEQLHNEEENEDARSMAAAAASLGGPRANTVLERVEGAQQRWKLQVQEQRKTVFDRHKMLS
inactive: [1] 0.008 | [2] 0.02 | [3] -0.002 | [4] -0.027 | [5] -0.079

VPS72 isoform 2 (UniProt Q15906)
Sequence of UniProt Q15906 (Q15906 whole entry, looked up): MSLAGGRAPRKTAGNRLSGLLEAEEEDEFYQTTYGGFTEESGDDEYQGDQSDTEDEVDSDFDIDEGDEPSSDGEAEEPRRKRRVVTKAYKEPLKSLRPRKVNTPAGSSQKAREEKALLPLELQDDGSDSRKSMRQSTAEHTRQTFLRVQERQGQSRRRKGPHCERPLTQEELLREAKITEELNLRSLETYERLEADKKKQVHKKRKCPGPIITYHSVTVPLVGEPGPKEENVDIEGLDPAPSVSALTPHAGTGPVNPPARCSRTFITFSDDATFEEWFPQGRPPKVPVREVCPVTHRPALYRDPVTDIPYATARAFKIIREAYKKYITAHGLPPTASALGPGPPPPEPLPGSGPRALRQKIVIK
inactive: [1] 0.123 | [2] -0.106 | [3] 0.055 | [4] 0.05 | [5] -0.013

TNPO1 (UniProt Q92973)
inactive: [1] -0.017 | [2] 0.008 | [3] -0.012 | [4] -0.009 | [5] 0.018

VPS50 (UniProt Q96JG6)
Sequence of UniProt Q96JG6 (Q96JG6 whole entry, looked up): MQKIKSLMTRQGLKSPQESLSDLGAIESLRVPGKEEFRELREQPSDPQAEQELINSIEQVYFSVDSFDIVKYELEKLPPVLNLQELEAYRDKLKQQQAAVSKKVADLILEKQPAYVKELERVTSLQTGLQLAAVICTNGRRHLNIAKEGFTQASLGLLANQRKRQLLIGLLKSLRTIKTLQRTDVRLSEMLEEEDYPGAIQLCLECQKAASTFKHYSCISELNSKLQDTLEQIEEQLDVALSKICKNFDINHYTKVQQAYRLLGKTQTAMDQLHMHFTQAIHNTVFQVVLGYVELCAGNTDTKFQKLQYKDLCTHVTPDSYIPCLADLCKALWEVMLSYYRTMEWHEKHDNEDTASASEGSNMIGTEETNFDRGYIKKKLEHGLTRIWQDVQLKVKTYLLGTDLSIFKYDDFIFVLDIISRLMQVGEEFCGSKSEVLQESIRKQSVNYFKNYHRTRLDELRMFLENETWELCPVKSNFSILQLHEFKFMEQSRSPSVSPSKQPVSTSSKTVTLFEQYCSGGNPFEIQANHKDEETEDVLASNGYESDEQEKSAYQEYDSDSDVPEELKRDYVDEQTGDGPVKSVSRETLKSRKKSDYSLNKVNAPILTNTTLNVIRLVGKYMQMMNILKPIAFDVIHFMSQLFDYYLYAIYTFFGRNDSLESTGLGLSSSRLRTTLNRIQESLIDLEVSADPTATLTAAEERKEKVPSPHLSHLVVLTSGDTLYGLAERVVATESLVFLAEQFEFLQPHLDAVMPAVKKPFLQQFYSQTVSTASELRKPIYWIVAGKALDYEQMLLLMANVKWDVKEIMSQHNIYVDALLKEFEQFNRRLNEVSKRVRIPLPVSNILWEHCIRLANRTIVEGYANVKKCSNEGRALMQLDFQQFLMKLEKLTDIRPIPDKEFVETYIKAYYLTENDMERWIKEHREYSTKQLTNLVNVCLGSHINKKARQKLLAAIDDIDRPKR
inactive: [1] -0.039 | [2] 0.055 | [3] 0.022 | [4] -0.013 | [5] 0.01

TMEM219 (UniProt Q86XT9)
Sequence of UniProt Q86XT9 (Q86XT9 whole entry, looked up): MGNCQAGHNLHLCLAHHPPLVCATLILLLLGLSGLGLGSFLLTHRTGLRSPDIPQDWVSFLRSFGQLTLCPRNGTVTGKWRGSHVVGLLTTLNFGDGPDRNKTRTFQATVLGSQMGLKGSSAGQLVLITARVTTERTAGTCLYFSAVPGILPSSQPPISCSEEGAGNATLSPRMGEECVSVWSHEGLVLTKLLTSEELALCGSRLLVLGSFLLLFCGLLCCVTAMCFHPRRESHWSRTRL
inactive: [1] 0.066 | [2] -0.023 | [3] -0.172 | [4] 0.016 | [5] -0.162

TRIM28 (UniProt Q13263)
inactive: [1] -0.029 | [2] 0.029 | [3] 0.017 | [4] -0.012 | [5] 0.009

TMEM173 (UniProt Q86WV6)
Sequence of UniProt Q86WV6 (Q86WV6 whole entry, looked up): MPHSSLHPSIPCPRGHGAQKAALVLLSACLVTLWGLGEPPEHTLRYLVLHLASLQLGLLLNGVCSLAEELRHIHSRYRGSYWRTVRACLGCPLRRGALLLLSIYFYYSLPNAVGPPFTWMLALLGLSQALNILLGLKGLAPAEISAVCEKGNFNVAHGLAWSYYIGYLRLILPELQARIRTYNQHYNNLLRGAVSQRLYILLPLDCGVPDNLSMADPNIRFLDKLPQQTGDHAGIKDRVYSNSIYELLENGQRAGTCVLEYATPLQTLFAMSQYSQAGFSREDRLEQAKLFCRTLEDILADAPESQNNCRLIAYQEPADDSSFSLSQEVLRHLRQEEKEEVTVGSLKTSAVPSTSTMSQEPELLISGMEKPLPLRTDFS
inactive: [1] -0.035 | [2] 0.045 | [3] 0.086 | [4] -0.099 | [5] -0.005

USP34 (UniProt Q70CQ2)
inactive: [1] -0.083 | [2] 0.081 | [3] 0.142 | [4] -0.003 | [5] 0.034

VRK2 (UniProt Q86Y07)
Sequence of UniProt Q86Y07 (Q86Y07 whole entry, looked up): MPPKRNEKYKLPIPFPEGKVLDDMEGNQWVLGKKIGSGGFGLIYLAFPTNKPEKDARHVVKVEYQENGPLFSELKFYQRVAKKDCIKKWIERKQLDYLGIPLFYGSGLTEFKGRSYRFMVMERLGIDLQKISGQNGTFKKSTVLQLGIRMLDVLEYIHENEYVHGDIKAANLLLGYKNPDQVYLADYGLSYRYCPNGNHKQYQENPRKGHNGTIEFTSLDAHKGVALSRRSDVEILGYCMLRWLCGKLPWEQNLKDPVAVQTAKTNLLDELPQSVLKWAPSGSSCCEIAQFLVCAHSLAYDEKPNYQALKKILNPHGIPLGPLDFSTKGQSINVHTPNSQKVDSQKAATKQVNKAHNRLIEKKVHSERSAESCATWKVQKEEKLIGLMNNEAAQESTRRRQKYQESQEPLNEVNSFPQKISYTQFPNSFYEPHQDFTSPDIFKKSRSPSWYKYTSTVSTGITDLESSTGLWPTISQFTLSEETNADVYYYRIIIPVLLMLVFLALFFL
inactive: [1] 0.001 | [2] 0.004 | [3] 0.011 | [4] 0.005 | [5] -0.083

XRCC5 (UniProt P13010)
inactive: [1] -0.136 | [2] -0.019 | [3] 0.095 | [4] 0 | [5] -0.003

TMEM63B (UniProt Q5T3F8)
Sequence of UniProt Q5T3F8 (Q5T3F8 whole entry, looked up): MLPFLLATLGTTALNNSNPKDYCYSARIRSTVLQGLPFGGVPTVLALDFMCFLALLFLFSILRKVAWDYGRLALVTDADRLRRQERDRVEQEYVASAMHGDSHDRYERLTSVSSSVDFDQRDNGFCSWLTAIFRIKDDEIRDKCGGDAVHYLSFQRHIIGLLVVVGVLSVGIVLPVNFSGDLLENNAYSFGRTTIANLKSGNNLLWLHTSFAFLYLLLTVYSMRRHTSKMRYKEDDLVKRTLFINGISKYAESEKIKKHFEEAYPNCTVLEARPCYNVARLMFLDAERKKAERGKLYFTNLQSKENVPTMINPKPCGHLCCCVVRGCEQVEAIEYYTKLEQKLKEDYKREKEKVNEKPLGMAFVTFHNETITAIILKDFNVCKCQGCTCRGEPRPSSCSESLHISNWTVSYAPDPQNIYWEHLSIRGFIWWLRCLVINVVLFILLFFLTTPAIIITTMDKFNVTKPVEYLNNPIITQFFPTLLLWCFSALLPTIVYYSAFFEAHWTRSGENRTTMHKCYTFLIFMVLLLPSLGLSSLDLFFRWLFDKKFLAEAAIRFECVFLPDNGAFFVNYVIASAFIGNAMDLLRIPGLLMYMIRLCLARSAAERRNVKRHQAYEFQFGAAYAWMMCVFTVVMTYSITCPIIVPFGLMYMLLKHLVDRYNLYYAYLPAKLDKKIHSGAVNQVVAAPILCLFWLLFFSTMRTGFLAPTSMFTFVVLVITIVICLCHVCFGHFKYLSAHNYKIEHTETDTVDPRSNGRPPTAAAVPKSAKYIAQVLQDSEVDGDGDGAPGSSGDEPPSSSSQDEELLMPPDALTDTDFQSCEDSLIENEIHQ
inactive: [1] 0.059 | [2] -0.005 | [3] -0.099 | [4] -0.036 | [5] -0.04

TSFM (UniProt P43897)
Sequence of UniProt P43897 (P43897 whole entry, looked up): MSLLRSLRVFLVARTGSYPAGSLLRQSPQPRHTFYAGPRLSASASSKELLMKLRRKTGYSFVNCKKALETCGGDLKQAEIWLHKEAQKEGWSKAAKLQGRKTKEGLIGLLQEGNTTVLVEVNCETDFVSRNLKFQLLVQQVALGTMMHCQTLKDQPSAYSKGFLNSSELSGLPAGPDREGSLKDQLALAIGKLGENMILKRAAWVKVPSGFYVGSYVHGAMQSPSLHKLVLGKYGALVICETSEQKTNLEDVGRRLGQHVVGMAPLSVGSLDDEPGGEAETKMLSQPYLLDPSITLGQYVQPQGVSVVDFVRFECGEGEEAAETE
inactive: [1] -0.17 | [2] 0.03 | [3] 0.177 | [4] -0.138 | [5] 0.012

VPS28 (UniProt Q9UK41)
inactive: [1] -0.075 | [2] 0.023 | [3] 0.064 | [4] 0.011 | [5] -0.01

TMEM189-UBE2V1 (UniProt I3L0A0)
inactive: [1] -0.047 | [2] 0.02 | [3] 0.102 | [4] -0.02 | [5] 0.048

TMEM208 (UniProt Q9BTX3)
inactive: [1] -0.101 | [2] 0.02 | [3] 0.088 | [4] -0.14 | [5] 0.031

UBR2 (UniProt Q8IWV8)
inactive: [1] -0.16 | [2] 0.04 | [3] 0.009 | [4] -0.014 | [5] -0.28

WARS1 (UniProt G3V5U1)
inactive: [1] 0.193

WDR11 (UniProt Q9BZH6)
inactive: [1] -0.076 | [2] 0.067 | [3] 0.111 | [4] 0.05 | [5] 0.023

UBE2J2 isoform 3 (UniProt Q8N2K1)
Sequence of UniProt Q8N2K1 (Q8N2K1 whole entry, looked up): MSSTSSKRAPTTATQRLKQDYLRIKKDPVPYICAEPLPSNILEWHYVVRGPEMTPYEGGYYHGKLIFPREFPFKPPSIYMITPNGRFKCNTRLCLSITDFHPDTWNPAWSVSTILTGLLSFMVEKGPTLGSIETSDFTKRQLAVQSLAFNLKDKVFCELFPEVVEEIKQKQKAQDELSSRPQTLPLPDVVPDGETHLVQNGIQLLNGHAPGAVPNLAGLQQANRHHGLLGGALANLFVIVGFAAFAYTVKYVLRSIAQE
inactive: [1] 0.003 | [2] 0.078 | [3] -0.106 | [4] -0.014 | [5] -0.144

UPF3B (UniProt Q9BZI7)
Sequence of UniProt Q9BZI7 (Q9BZI7 whole entry, looked up): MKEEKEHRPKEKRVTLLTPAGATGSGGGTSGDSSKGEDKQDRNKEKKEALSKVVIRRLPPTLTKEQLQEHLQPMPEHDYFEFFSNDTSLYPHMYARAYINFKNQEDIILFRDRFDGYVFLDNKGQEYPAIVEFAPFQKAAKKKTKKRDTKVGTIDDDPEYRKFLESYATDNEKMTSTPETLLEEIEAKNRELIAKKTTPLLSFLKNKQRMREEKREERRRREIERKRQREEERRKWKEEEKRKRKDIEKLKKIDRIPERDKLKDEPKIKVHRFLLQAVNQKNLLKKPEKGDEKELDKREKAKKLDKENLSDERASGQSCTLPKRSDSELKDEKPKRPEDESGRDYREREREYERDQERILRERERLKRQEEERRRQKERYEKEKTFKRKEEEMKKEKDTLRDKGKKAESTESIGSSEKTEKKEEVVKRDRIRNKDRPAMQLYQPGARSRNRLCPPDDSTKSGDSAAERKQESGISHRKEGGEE
inactive: [1] 0.259 | [2] -0.211 | [3] -0.161 | [4] 0.363 | [5] -0.001

XPOT (UniProt O43592)
inactive: [1] -0.028 | [2] 0.06 | [3] 0.083 | [4] -0.002 | [5] -0.001

UBA1 (UniProt P22314)
inactive: [1] -0.162 | [2] 0.044 | [3] 0.134 | [4] 0.044 | [5] -0.08

UBA6
inactive: [1] -0.018 | [2] 0 | [3] 0.06 | [4] 0.001 | [5] -0.002

WARS1 (UniProt G3V3P2)
inactive: [1] 0.095

WDR4 isoform 3 (UniProt P57081)
inactive: [1] -0.18

UBXN10 (UniProt Q96LJ8)
Sequence of UniProt Q96LJ8 (Q96LJ8 whole entry, looked up): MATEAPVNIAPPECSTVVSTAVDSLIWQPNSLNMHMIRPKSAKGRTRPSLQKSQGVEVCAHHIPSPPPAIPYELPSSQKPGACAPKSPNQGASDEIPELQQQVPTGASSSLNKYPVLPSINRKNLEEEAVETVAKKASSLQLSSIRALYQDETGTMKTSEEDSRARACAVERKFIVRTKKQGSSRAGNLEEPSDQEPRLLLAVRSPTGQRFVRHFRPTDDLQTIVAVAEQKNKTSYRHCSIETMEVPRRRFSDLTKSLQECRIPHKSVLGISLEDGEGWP
inactive: [1] 0.011 | [2] 0.014 | [3] 0.024 | [4] 0.018 | [5] 0.063
